Experimental data reported in PubChem BioAssay AID1159580 (chemical genetic matrix, 2015).
The whole screen tested about 5,500 compounds, of which about 2,000 (36%) were called active. Inconclusive results (about 18%) are left out. Cut-off read from the data, not from the text of the source: active = normalized growth mostly below about 0.91 (no sharp cut-off); inconclusive = no clear call, values can overlap the other calls; inactive = mostly above about 0.92. The list shows a part of the results.

Assay: chemical genetic growth profiling, strain panel (AID 1159580);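 note: tested at 20 µM; growth read once vehicle control cultures reached saturation at 30 °C; 1 = growth at the plate median or of vehicle wells; lower values mean less growth of the strain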
Conditions: growth OD

Measured: normalized growth

CCN(CC)CCOC(=O)C(c1ccccc1)c1ccccc1
inactive: S. cerevisiae deletion strains, locus YKL068W, active compounds read low 0.986 | S. cerevisiae deletion strains, locus YKL085W, strain MDH1 (second series), active compounds read low 0.994 | S. cerevisiae deletion strains, locus YKL085W, strain MDH1, active compounds read low 0.994 | S. cerevisiae deletion strains, locus YKL160W, strain elf1, active compounds read low 0.985 | S. cerevisiae deletion strains, locus YKL190W, strain CNB1, active compounds read low 0.989 | S. cerevisiae deletion strains, locus YKR001C, strain vps1, active compounds read low 1 | S. cerevisiae deletion strains, locus YKR026C, strain gcn3, active compounds read low 0.963 | S. cerevisiae deletion strains, locus YKR091W, strain srl3, active compounds read low 0.98 | S. cerevisiae deletion strains, locus YLL001W, strain dnm1, active compounds read low 0.952 | S. cerevisiae deletion strains, locus YLL026W, active compounds read low 0.971 | S. cerevisiae deletion strains, locus YLL041C, strain sdh2, active compounds read low 0.974 | S. cerevisiae deletion strains, locus YLR027C, strain aat2, active compounds read low 0.985 | S. cerevisiae deletion strains, locus YLR039C, strain RIC1, active compounds read low 1 | S. cerevisiae deletion strains, locus YLR058C, strain SHM2, active compounds read low 0.999 | S. cerevisiae deletion strains, locus YLR102C, strain apc9, active compounds read low 0.988 | S. cerevisiae deletion strains, locus YLR113W, strain HOG1, active compounds read low 0.965 | S. cerevisiae deletion strains, locus YLR221C, strain rsa3, active compounds read low 1 | S. cerevisiae deletion strains, locus YLR258W, strain gsy2, active compounds read low 0.963 | S. cerevisiae deletion strains, locus YLR262C, strain YPT6 (second series), active compounds read low 0.966 | S. cerevisiae deletion strains, locus YLR262C, strain YPT6, active compounds read low 1 | S. cerevisiae deletion strains, locus YLR268W, strain sec22, active compounds read low 0.984 | S. cerevisiae deletion strains, locus YLR320W, strain mms22, active compounds read low 1.01 | S. cerevisiae deletion strains, locus YLR330W, strain CHS5, active compounds read low 0.991 | S. cerevisiae deletion strains, locus YLR342W, strain FKS1 (second series), active compounds read low 0.988 | S. cerevisiae deletion strains, locus YLR342W, strain FKS1, active compounds read low 0.968 | S. cerevisiae deletion strains, locus YLR357W, strain rsc2, active compounds read low 0.982 | S. cerevisiae deletion strains, locus YLR370C, strain arc18, active compounds read low 0.945 | S. cerevisiae deletion strains, locus YLR371W, strain rom2, active compounds read low 1 | S. cerevisiae deletion strains, locus YLR384C, strain iki3, active compounds read low 0.97 | S. cerevisiae deletion strains, locus YLR418C, strain cdc73, active compounds read low 0.961 | S. cerevisiae deletion strains, locus YML016C, strain PPZ1, active compounds read low 0.998 | S. cerevisiae deletion strains, locus YML032C, strain rad52, active compounds read low 1 | S. cerevisiae deletion strains, locus YML120C, strain ndi1, active compounds read low 0.961 | S. cerevisiae deletion strains, locus YML124C, strain tub3, active compounds read low 0.992 | S. cerevisiae deletion strains, locus YMR058W, strain fet3, active compounds read low 0.97 | S. cerevisiae deletion strains, locus YMR078C, strain ctf18, active compounds read low 0.983 | S. cerevisiae deletion strains, locus YMR125W, strain sto1, active compounds read low 0.949 | S. cerevisiae deletion strains, locus YMR129W, active compounds read low 0.975 | S. cerevisiae deletion strains, locus YMR205C, strain PFK2, active compounds read low 0.971 | S. cerevisiae deletion strains, locus YMR223W, strain ubp8, active compounds read low 0.98 | S. cerevisiae deletion strains, locus YMR231W, strain pep5, active compounds read low 0.977 | S. cerevisiae deletion strains, locus YMR263W, strain SAP30, active compounds read low 0.991 | S. cerevisiae deletion strains, locus YMR307W, strain GAS1, active compounds read low 1.02 | S. cerevisiae deletion strains, locus YNL067W, strain RPL9B, active compounds read low 1.01 | S. cerevisiae deletion strains, locus YNL071W, strain lat1, active compounds read low 0.973 | S. cerevisiae deletion strains, locus YNL128W, strain TEP1, active compounds read low 0.968 | S. cerevisiae deletion strains, locus YNL183C, strain NPR1, active compounds read low 0.94 | S. cerevisiae deletion strains, locus YNL209W, strain ssb2, active compounds read low 0.969 | S. cerevisiae deletion strains, locus YNL233W, strain BNI4, active compounds read low 1.03 | S. cerevisiae deletion strains, locus YNL248C, strain rpa49, active compounds read low 0.976 | S. cerevisiae deletion strains, locus YNL250W, strain rad50, active compounds read low 0.99 | S. cerevisiae deletion strains, locus YNL271C, strain bni1, active compounds read low 0.984 | S. cerevisiae deletion strains, locus YNL298W, strain CLA4, active compounds read low 0.982 | S. cerevisiae deletion strains, locus YNL307C, strain MCK1, active compounds read low 0.998 | S. cerevisiae deletion strains, locus YNL322C, strain KRE1 (second series), active compounds read low 0.96 | S. cerevisiae deletion strains, locus YNL322C, strain KRE1, active compounds read low 0.987 | S. cerevisiae deletion strains, locus YNR049C, strain mso1, active compounds read low 0.96 | S. cerevisiae deletion strains, locus YNR052C, strain pop2, active compounds read low 0.98 | S. cerevisiae deletion strains, locus YOL006C, strain TOP1, active compounds read low 1.04 | S. cerevisiae deletion strains, locus YOL012C, strain htz1 0.836 | S. cerevisiae deletion strains, locus YOL147C, strain pex11, active compounds read low 0.994 | S. cerevisiae deletion strains, locus YOR001W, strain rrp6, active compounds read low 0.979 | S. cerevisiae deletion strains, locus YOR061W, strain CKA2, active compounds read low 0.999 | S. cerevisiae deletion strains, locus YOR069W, strain VPS5, active compounds read low 0.989 | S. cerevisiae deletion strains, locus YOR070C, strain gyp1, active compounds read low 0.974 | S. cerevisiae deletion strains, locus YOR080W, strain dia2, active compounds read low 0.957 | S. cerevisiae deletion strains, locus YOR083W, strain WHI5, active compounds read low 0.977 | S. cerevisiae deletion strains, locus YOR106W, strain vam3, active compounds read low 0.967 | S. cerevisiae deletion strains, locus YOR136W, strain idh2, active compounds read low 0.993 | S. cerevisiae deletion strains, locus YOR144C, strain elg1, active compounds read low 1 | S. cerevisiae deletion strains, locus YOR184W, strain ser1, active compounds read low 0.982 | S. cerevisiae deletion strains, locus YOR231W, strain MKK1, active compounds read low 0.989 | S. cerevisiae deletion strains, locus YOR265W, strain rbl2, active compounds read low 0.968 | S. cerevisiae deletion strains, locus YOR270C, strain vph1, active compounds read low 0.941 | S. cerevisiae deletion strains, locus YOR290C, strain snf2, active compounds read low 0.975 | S. cerevisiae deletion strains, locus YOR316C, strain cot1, active compounds read low 0.986 | S. cerevisiae deletion strains, locus YPL051W, strain arl3, active compounds read low 0.978 | S. cerevisiae deletion strains, locus YPL055C, strain LGE1, active compounds read low 1.02 | S. cerevisiae deletion strains, locus YPL078C, strain atp4, active compounds read low 0.965 | S. cerevisiae deletion strains, locus YPL106C, strain sse1, active compounds read low 0.931 | S. cerevisiae deletion strains, locus YPL240C, strain hsp82, active compounds read low 0.958 | S. cerevisiae deletion strains, locus YPL241C, strain CIN2, active compounds read low 0.991 | S. cerevisiae deletion strains, locus YPL256C, strain CLN2, active compounds read low 0.971 | S. cerevisiae deletion strains, locus YPR119W, strain clb2, active compounds read low 1 | S. cerevisiae deletion strains, locus YPR141C, strain kar3, active compounds read low 0.989 | S. cerevisiae deletion strains, locus YPR163C, strain tif3, active compounds read low 0.996 | S. cerevisiae deletion strains, locus YPR167C, strain met16, active compounds read low 0.987 | S. cerevisiae deletion strains, strain wtn01, active compounds read low 0.969 | S. cerevisiae strains, strain wild type, active compounds read low 0.992
